B1: ENSMUSG00000042529.435|Kcnj12|146:150 (ssRNA)
RNA: GGGAGUUCUACAGUCCGACGAUCGCUUCGAUAUCCGCAUGCUAAGAGAGAGAGAGAGAGAGAGAGAGAGAGAGAGAGAGAGAGCUGCACAGGAUGAAGCAGCUGCCCUGAGCCCAUCUGGUGCUGUGCACCUGGUCCUUGUCCAGCCGAGGGCCUGGGGGCAGAAGAACACACCAUAGGGAGGCCCUUCAUACGGUGUCUGCCCUAUGUGAGGUCAUAGAAUGUUAAAUCUAUUUUAAACGGUGAAACUGGAGAAUUUUCAUGUUAUUUUCAAUAAUAGUGGUAUCUAAAGAUGUAGGCAACACUCUUGCGGUCGCACUAGUGUGGAAUUCUCGGGUGUCAAGG
B2: ENSMUSG00000035202.98|Lars2 (ssRNA)
RNA: GGGAGUUCUACAGUCCGACGAUCGCUUCGAUAUCCGCAUGCUAUCCUGCUCAGUACGAGAGGAACCGCAGCUAGCUUGUGUCUCCAGUGUCUUUUACCAUCACAGGCCCUGGCUCUGUGCUACCUCCCUAGAAUACCUGUGGUUCAUCACCUUCAGCUCACACUCCAUUCAGACAAUGCUCACUUAGGCCUACAAGCAAGGGAGAGGCUUAAGCACAAGGUCUUUAAGCUUGAUACUGUGCCUGGUCUCAAUGCCUAGAAAUUCCAACUUAACUGUCGCUAUCAUAAAGGAUUUUAAAUUUUUCUCUUGCGGUCGCACUAGUGUGGAAUUCUCGGGUGUCAAGG
B3: ENSMUSG00000090935.628|Synj2bp (ssRNA)
RNA: GGGAGUUCUACAGUCCGACGAUCGCUUCGAUAUCCGCAUGCUAGUCUUAAACUGAUUAGUAACACUAUGACUUACCCUGAGAUCUAAGUAUUGCUAUAAAGAGACUGAAGAGGAGAGAAUAAAGUAUUUUCCUAGGACUACAUAGUUGGUAAAAGAGAAUCAUGAUUUAAACUCUGGACUAUGGAUGGCAGUAUCAGUAAUAUUCCCUCAUAGCUAGCAGUCCUCAUGCAAGGUCUCUGAACAAAAGCAACGUAUCACCUGCAAAUGCUUGGGUUUCAUCCCAUUCUUAUGGAGUGAGAUGAGCUCUUGCGGUCGCACUAGUGUGGAAUUCUCGGGUGUCAAGG
B4: ENSMUSG00000061578.1408|Ksr2|69:73 (ssRNA)
RNA: GGGAGUUCUACAGUCCGACGAUCGCUUCGAUAUCCGCAUGCUACUCCACGGACCUCAGGCCCACUGUUUUCUCCAUGUCUGUCUGUACUGACUGUUGCAGAAUGAGCUGAUCAUACAUCUUGAUUCUCCAUUUUCCUUCUGGACCACAUGUCUCUUCCUUUUCCUUUUUAGAUCUGUCUUGCUCUCUGUCUCUCUCACUCAUUGCCAACAUGUUGCUGGGAAAGAAUAUUUGAUUUAGAUGCCAAUCAGGAAGGCAAGUAGGAUGGAUGGAUGAGUGAGUGGAUAGGUAGGUAUAUAAAUGGACUCUUGCGGUCGCACUAGUGUGGAAUUCUCGGGUGUCAAGG
B5: ENSMUSG00000031028.69|Tub|109:121;139:143 (ssRNA)
RNA: GGGAGUUCUACAGUCCGACGAUCGCUUCGAUAUCCGCAUGCUAUGGAGGUACAGAGGGAGAGGAAGCACAAGCCUGGCUGCUGUGGCUCAGCCAUCCACUCAGCCUACGAGUCAGAGACAGUGGGUGUCCCGGGAAGCAGGGGUACAGUGACACACACACAUACUACAGGGCACUCAAGCUCAUACUAGAAAAAGCUCUGGUGGUCAGCAGAAAGCACUCCCACUUCAAAAGGGCCCAUUAGGCCCAAAGGGGGUUAGGAGUGGUAGGGAUAGGUGCGUGGCAGGUCCCUGCUAGGAUUGCAGCUCUUGCGGUCGCACUAGUGUGGAAUUCUCGGGUGUCAAGG
B6: ENSMUSG00000028439.266|Fam219a|244:248 (ssRNA)
RNA: GGGAGUUCUACAGUCCGACGAUCGCUUCGAUAUCCGCAUGCUAUGCUGGUCUGGUCUGAGGGAGGAAAGCUGAGGCUGUAGCUCAGUGAGAUGGUGGCUCUCCCAUGGCUGAAGACAAGUGCAAGCAGAGAGAGCCUCAGGCUGCUGGGCCUCGGACCCACGAGCCUCCUCUCACUGAGCCAGUGCGGCCAGAGUGUCUCUCCUUCAGGCGCCCCACAUGCCAGCAUUUCCACCCUCUGGAUUCUCCUCACAUGUCACUCUCCAGGUGCCGGGGCCUAGAGUGGGCCACACAGAAGGAGGAGUCUCUUGCGGUCGCACUAGUGUGGAAUUCUCGGGUGUCAAGG
B7: ENSMUSG00000042529.487|Kcnj12 (ssRNA)
RNA: GGGAGUUCUACAGUCCGACGAUCGCUUCGAUAUCCGCAUGCUAGAUGUGCGUCUCACUGGCCUCUGCCUGCCUCUCCCGCCUGCGGAGCACUUACACUUCCUGGGGCCCCUGCAGCUGGACCAUGUACAGGGCUCCCUGGGGCUUGUCCUCAGGGGCAGAGAAGGACAUGGUGGCAGCAGCACUGAGAACAGGAGCAUGGCCUCUCUCAGACCCCAGGGCAGUCAUUCAGUCUUUUCCAUGGACACUCCCCACCGCUCCACAUACUGCCUCCGCCUCAUUCUUGGGCUCUUCCUGCCUUGCUGCUCUUGCGGUCGCACUAGUGUGGAAUUCUCGGGUGUCAAGG
B8: ENSMUSG00000004113.203|Cacna1b (ssRNA)
RNA: GGGAGUUCUACAGUCCGACGAUCGCUUCGAUAUCCGCAUGCUAGCAUCGUGGAUGAGGUACGGCCUCAGGAAGCAUCGGGUGGAUUGGGUGGGAGCUGCUCAGAGCAGCACGGGGGCUUGUGUCUUAGGGACAUUGACAGUGUCCAUCAGCAUGUCAGAGAAGCAGCUGUAGUGCCCGUGUUUCUCCCUGAGUCAUGGGUUCUGAAGAAGCCAGAGCGGCACAAUGCGUGCUUGCAUGAGGCACUUUCAGCCUUUUUAAAUCUGACUCUCAGGGAUGGGAUGCCUGCCAAGUAGGGUGUAAUCCUCUUGCGGUCGCACUAGUGUGGAAUUCUCGGGUGUCAAGG
B9: ENSMUSG00000058297.41|Spock2 (ssRNA)
RNA: GGGAGUUCUACAGUCCGACGAUCGCUUCGAUAUCCGCAUGCUAGGGAGUGUGGCUUGUGUGUAUGUGUGAUAUGAGAUGUGUGUGUAUGAUGUGAGAUGUGAGUGUGUGAUGUGAGAUGUGUGUAUGUGAGAUGUGUGUGUGUGUGUGUGUGUGUGUGAUGUGAGUCACCCAAAGGUCCCUAUGUUAUUGAUUUUCAAAUGCACACUUUCACACACAAGGAUACACUAACAGACCAAAAUCAAUGAGAUGUCCCUGAUCCUGCCCCUCAGCCCAACACCUGGAAUCCCUGCCCUGCCUAAUCACUCUUGCGGUCGCACUAGUGUGGAAUUCUCGGGUGUCAAGG
B10: ENSMUSG00000058297.39|Spock2 (ssRNA)
RNA: GGGAGUUCUACAGUCCGACGAUCGCUUCGAUAUCCGCAUGCUAGGGGGAGGACUGGGGAGUGUGGCUUGUGUGUAUGUGUGAUAUGAGAUGUGUGUGUAUGAUGUGAGAUGUGAGUGUGUGAUGUGAGAUGUGUGUAUGUGAGAUGUGUGUGUGUGUGUGUGUGUGUGUGAUGUGAGUCACCCAAAGGUCCCUAUGUUAUUGAUUUUCAAAUGCACACUUUCACACACAAGGAUACACUAACAGACCAAAAUCAAUGAGAUGUCCCUGAUCCUGCCCCUCAGCCCAACACCUGGAAUCCCUGCCUCUUGCGGUCGCACUAGUGUGGAAUUCUCGGGUGUCAAGG
B11: ENSMUSG00000058297.38|Spock2 (ssRNA)
RNA: GGGAGUUCUACAGUCCGACGAUCGCUUCGAUAUCCGCAUGCUAUCCAGUGGGGGAGGACUGGGGAGUGUGGCUUGUGUGUAUGUGUGAUAUGAGAUGUGUGUGUAUGAUGUGAGAUGUGAGUGUGUGAUGUGAGAUGUGUGUAUGUGAGAUGUGUGUGUGUGUGUGUGUGUGUGUGAUGUGAGUCACCCAAAGGUCCCUAUGUUAUUGAUUUUCAAAUGCACACUUUCACACACAAGGAUACACUAACAGACCAAAAUCAAUGAGAUGUCCCUGAUCCUGCCCCUCAGCCCAACACCUGGAAUCUCUUGCGGUCGCACUAGUGUGGAAUUCUCGGGUGUCAAGG
B12: ENSMUSG00000058297.40|Spock2 (ssRNA)
RNA: GGGAGUUCUACAGUCCGACGAUCGCUUCGAUAUCCGCAUGCUAGGACUGGGGAGUGUGGCUUGUGUGUAUGUGUGAUAUGAGAUGUGUGUGUAUGAUGUGAGAUGUGAGUGUGUGAUGUGAGAUGUGUGUAUGUGAGAUGUGUGUGUGUGUGUGUGUGUGUGUGAUGUGAGUCACCCAAAGGUCCCUAUGUUAUUGAUUUUCAAAUGCACACUUUCACACACAAGGAUACACUAACAGACCAAAAUCAAUGAGAUGUCCCUGAUCCUGCCCCUCAGCCCAACACCUGGAAUCCCUGCCCUGCCCUCUUGCGGUCGCACUAGUGUGGAAUUCUCGGGUGUCAAGG
B13: ENSMUSG00000058297.37|Spock2 (ssRNA)
RNA: GGGAGUUCUACAGUCCGACGAUCGCUUCGAUAUCCGCAUGCUACCUGGCUCCAGUGGGGGAGGACUGGGGAGUGUGGCUUGUGUGUAUGUGUGAUAUGAGAUGUGUGUGUAUGAUGUGAGAUGUGAGUGUGUGAUGUGAGAUGUGUGUAUGUGAGAUGUGUGUGUGUGUGUGUGUGUGUGUGAUGUGAGUCACCCAAAGGUCCCUAUGUUAUUGAUUUUCAAAUGCACACUUUCACACACAAGGAUACACUAACAGACCAAAAUCAAUGAGAUGUCCCUGAUCCUGCCCCUCAGCCCAACACCCUCUUGCGGUCGCACUAGUGUGGAAUUCUCGGGUGUCAAGG
B14: ENSMUSG00000058297.38|Spock2|23:27;31:44;53:64;78:84;93:102;108:133 (ssRNA)
RNA: GGGAGUUCUACAGUCCGACGAUCGCUUCGAUAUCCGCAUGCUAUCCAGUGGGGGAGGACUGGGGACACACGCUACACACAUACACACAUAUGAGAACACACACAUACAUGUGAGAUGUGACACACACAUGUGAGAACACACAUACUGAGAACACACACACACACACACACACACACAUGUGAGUCACCCAAAGGUCCCUAUGUUAUUGAUUUUCAAAUGCACACUUUCACACACAAGGAUACACUAACAGACCAAAAUCAAUGAGAUGUCCCUGAUCCUGCCCCUCAGCCCAACACCUGGAAUCUCUUGCGGUCGCACUAGUGUGGAAUUCUCGGGUGUCAAGG

Over roughly 9,900 sequences, “r (bound/input frequency ratio)” has its median near 0.7; the highest 2% begin near 6.5. The sample as a whole holds a higher share of the highest values than the screen did.

Chain of TDP-43 (Q13148 whole entry): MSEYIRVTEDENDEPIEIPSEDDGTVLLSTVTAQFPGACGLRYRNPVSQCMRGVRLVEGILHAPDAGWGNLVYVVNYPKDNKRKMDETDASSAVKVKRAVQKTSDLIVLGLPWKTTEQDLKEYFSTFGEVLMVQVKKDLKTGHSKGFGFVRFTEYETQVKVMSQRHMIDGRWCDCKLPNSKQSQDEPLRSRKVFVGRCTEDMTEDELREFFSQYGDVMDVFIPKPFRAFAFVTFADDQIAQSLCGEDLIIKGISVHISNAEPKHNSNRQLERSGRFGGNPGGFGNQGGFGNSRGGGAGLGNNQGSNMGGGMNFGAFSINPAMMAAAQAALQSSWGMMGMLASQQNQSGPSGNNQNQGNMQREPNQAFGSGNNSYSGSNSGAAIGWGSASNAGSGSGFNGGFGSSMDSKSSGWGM

This assay concerns the target TDP-43 (Homo sapiens, UniProt Q13148 1-414). The assay is described as follows: RNA Bind-n-Seq with designed 260-mer pool; 25 mM Tris-HCl, 150 mM KCl, 3 mM MgCl2, BSA (printed 500 mg/mL), 20 units/mL SUPERase IN; pH not stated; 500 nM RNA pool, 1 h, 4 C; TDP-43 5, 50, 500 nM; high values mean tight binding. The note with it: protein: recombinant; tags: SBP (GST cleaved off with PreScission; pGEX-GST-SBP). The method, boiled down:
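In 25 mM Tris-HCl, 150 mM KCl, 3 mM MgCl2, BSA and SUPERase IN, 500 nM of an in vitro-transcribed 260-nt 3′ UTR oligo pool was incubated for 1 h at 4 °C with SBP-tagged TDP-43 (5, 50 or 500 nM) captured on streptavidin beads. RNA remaining after washes was biotin-eluted, reverse transcribed, PCR-amplified and sequenced. Binding, R, is the bound-sample abundance of each oligo, normalized to mapped reads, divided by its abundance in input. Each duplicate used a separate, independent protein batch.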
Regarding B1, the binding signal is 4.76 R (bound/input frequency ratio). In the case of B2, the binding signal is 0.339 R (bound/input frequency ratio). Turning to B3, the binding signal is 0.125 R (bound/input frequency ratio).

Regarding B4, the binding signal was 0.845 R (bound/input frequency ratio). Regarding B5, the binding signal was 0.841 R (bound/input frequency ratio). For B6, the binding signal was 0.614 R (bound/input frequency ratio). To B7 belongs 0.428 R (bound/input frequency ratio).

Consider B8, for which the binding signal is 1.21 R (bound/input frequency ratio). B9: the binding signal is 5.21 R (bound/input frequency ratio). Regarding B10, the binding signal was 5.98 R (bound/input frequency ratio).

Turning to B11, the binding signal was 6.55 R (bound/input frequency ratio). To B12 belongs 8.17 R (bound/input frequency ratio). As for B13, the binding signal was 6.03 R (bound/input frequency ratio).

For B14, the binding signal was 2.11 R (bound/input frequency ratio).

Source of the values: paper PMC12864922, “TDP-43 directly inhibits mRNA accumulation in neurites through modulation of mRNA stability”.
